smiles,measurement,setting,value
O=C(Nc1ccccc1)Nc1cccc(Oc2ccc3nccn3n2)c1 [TPKI-39],Kinases covered,CSF1R,CSF1R
Cn1ccc2ncnc(Oc3ccc(NC(=O)Nc4ccccc4)cc3)c21 [TPKI-69],Kinases covered,CSF1R,CSF1R
Fc1ccc(-c2nn3ccccc3c2-c2ccncc2)cc1 [GW434756X],Kinases covered,CSNK1A1,CSNK1A1
Nc1nccc(-c2c(-c3ccc(F)cc3)ncn2C2CCN(Cc3ccccc3)CC2)n1 [SB-219980],Kinases covered,CSNK1A1,CSNK1A1
same,Kinases covered,CSNK1D,CSNK1D
same,Kinases covered,CSNK1E,CSNK1E
Cc1nccc(-c2c(-c3ccc(F)cc3)ncn2CCCN2CCOCC2)n1 [SB-282975],Kinases covered,CSNK1D,CSNK1D
C[C@@H]1CCN(C(=O)CC#N)C[C@@H]1N(C)c1ncnc2[nH]ccc12 [PFE-PKIS 25],Kinases covered,DCLK3,DCLK3
Cc1cc(NC(=O)c2cccc(NC(=O)/C=C/CN(C)C)c2)ccc1Nc1nccc(-c2cccnc2)n1 [JNK-IN-7],Kinases covered,DRAK1,DRAK1
same,Kinases covered,ERK3,ERK3
CCC(NN(C)C)=C1C(=O)Nc2ccc(C(C)=O)cc21 [BI00036838],Kinases covered,DYRK1B,DYRK1B
same,Kinases covered,DYRK2,DYRK2
Cc1cccc(CC(=O)N2CCc3c2ccc(-c2cn(C)c4ncnc(N)c24)c3F)n1 [GSK2656157],Kinases covered,EIF2AK3,EIF2AK3
Cn1cc(-c2ccc3c(c2)CCN3C(=O)Cc2cccc(C(F)(F)F)c2)c2c(N)ncnc21 [GSK2606414],Kinases covered,EIF2AK3,EIF2AK3
COC(=O)Nc1nc2ccc(Oc3ccc(NC(=O)Nc4cc(C(F)(F)F)ccc4F)cc3)cc2s1.Cl [GW693917A],Kinases covered,EPHA2,EPHA2
COc1cc2ncnc(Nc3cccc(Cl)c3F)c2cc1O[C@H]1CC[C@H]([C@@H]2NCCNC2=O)CC1 [BI00133844],Kinases covered,EPHA6,EPHA6
same,Kinases covered,EPHB4,EPHB4
COc1cc2ncnc(Nc3cccc(Cl)c3F)c2cc1O[C@H]1CC[C@@]2(CC1)NCCNC2=O [BI00113608],Kinases covered,EPHA6,EPHA6
same,Kinases covered,EPHB4,EPHB4
Cn1ccc(-c2cccc(Nc3ccnc4cc(-c5nccs5)ccc34)c2)n1 [GW525701],Kinases covered,EPHB6,EPHB6
COC(=O)C(NC(=O)NC1CCN(c2ccnc(Nc3ccc(F)cc3)n2)C1)c1ccccc1 (stereo not shown) [GSK1379712],Kinases covered,EPHB6,EPHB6
C=CC(=O)Nc1cc(-c2nn(C3CCC(N4CCN(C(C)=O)CC4)CC3)c3ncnc(N)c23)ccc1Oc1ccccc1 (stereo not shown) [TX-85-1],Kinases covered,ERBB3,ERBB3

# Reference: paper PMC7826789 (International Journal of Molecular Sciences, 2021)
